Measurements reported in PubChem BioAssay AID1159580 (chemical genetic matrix, 2015).
About 2,000 (36%) of roughly 5,500 compounds were called active. About 18% were inconclusive and are not listed. This is one part of the list. Unmarked numbers belong to inactive results. Rule as the data show it: active = normalized growth mostly below about 0.91 (no sharp cut-off); inconclusive = no clear call, values can overlap the other calls; inactive = mostly above about 0.92.

Test: chemical genetic growth profiling, strain panel (AID 1159580);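 also: tested at 20 µM; growth read once vehicle control cultures reached saturation at 30 °C; 1 = growth at the plate median or of vehicle wells; lower values mean less growth of the strain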
Conditions: S. cerevisiae deletion strains, growth OD

CC(=O)[C@@]12O[C@](C)(c3ccccc3)O[C@@H]1CC1C3CCC4=CC(=O)CC[C@]4(C)C3CC[C@@]12C (some centres undefined)
normalized growth (locus YHR030C, strain SLT2, hits give low values): 1.06
normalized growth (locus YHR079C, strain IRE1, hits give low values): 1.03
normalized growth (locus YJL095W, strain BCK1, hits give low values): 0.901
normalized growth (locus YJR066W, strain TOR1, hits give low values): 1.01
normalized growth (locus YLR113W, strain HOG1, hits give low values): 0.897
normalized growth (locus YNL183C, strain NPR1, hits give low values): 0.987
normalized growth (locus YOR231W, strain MKK1, hits give low values): 1
normalized growth (locus YPL256C, strain CLN2, hits give low values): 1.02

C[C@]12CCC(=O)C=C1CC[C@@H]1[C@@H]2[C@@H](O)C[C@@]2(C)[C@H]1CC[C@]2(O)C(=O)COC(=O)CCC(=O)O
normalized growth (locus YAL040C, strain CLN3, hits give low values): 1.11 [resistant] (active)
normalized growth (locus YCL061C, strain MRC1 (second series), hits give low values): 1
normalized growth (locus YDR363W, strain ESC2, hits give low values): 1
normalized growth (locus YER002W, strain NOP16, hits give low values): 0.982
normalized growth (locus YGR078C, strain PAC10, hits give low values): 1.01
normalized growth (locus YNL175C, strain NOP13, hits give low values): 1.01
normalized growth (locus YNL197C, strain WHI3, hits give low values): 1.01
normalized growth (locus YNL224C, strain SQS1, hits give low values): 0.994
normalized growth (locus YNL322C, strain KRE1, hits give low values): 0.996
normalized growth (locus YOR083W, strain WHI5 (second series), hits give low values): 0.972
normalized growth (locus YPL241C, strain CIN2, hits give low values): 0.999
